Assay [1] can be described thus: optical density shifts of acrAB sulA E. coli – strain DRC41, OD650, 48 h, E. coli filamentation inducer project, primary screen (AID 1152).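 Also: E. coli MC1000 strain DRC41 lacking acrAB efflux pump and sulA.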 As to conditions: higher = more signal, called active from +8 up or from −8 down.
A short description of assay [2]: probe aLefty1 binding on compound microarray – biochemical, small-molecule microarray, 635/667 nm fluorescence, primary screen (AID 1153).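 Also: score merges spot fluorescence with signal-to-noise ratio from the scanned slide images.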 As to conditions: higher = more signal.
A short description of assay [3]: plasmodial surface anion channel blockers, osmotic lysis – cell-based, P. falciparum Indochina, OD700, 1 h, primary screen (AID 1154). As to conditions: P. falciparum Indochina infected RBC osmotic lysis, higher = more signal, called active from +8 up or from −8 down.
Assay [4] can be described thus: plasmodial surface anion channel blockers, osmotic lysis – cell-based, P. falciparum Indochina, OD700, 2 h, primary screen (AID 1155).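 Also: lysis reports solute entry through the parasite surface anion channel PSAC.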 As to conditions: P. falciparum Indochina infected erythrocytes, higher = more signal, called active from +8 up or from −8 down.
The nature of assay [5]: changes in parasitized red cell lysis, either direction – P. falciparum Indochina, OD700, 3 h, PSAC antagonist project, primary screen (AID 1156). As to conditions: P. falciparum-infected erythrocytes, osmotic lysis, higher = more signal, called active from +8 up or from −8 down.
The nature of assay [6]: plasmodial surface anion channel blockers, osmotic lysis – cell-based, P. falciparum Indochina, OD700, 18 h, primary screen (AID 1157). As to conditions: P. falciparum Indochina infected erythrocytes, osmotic lysis OD700, 18 h; higher = more signal, called active from +8 up or from −8 down.
Assay [7] in a line: S6 kinase pathway phospho-S6 level changes – cell-based, A549, cytoblot, luminescence, serum-stimulated, primary screen (AID 1158).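 Also: serum-stimulated A549 lung adenocarcinoma cells; signal is phosphorylated S6 detected by cytoblot immunostaining with HRP secondary.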 As to conditions: 5 h, higher = more signal.
Assay [8] deals with NADPH oxidase 2 (Homo sapiens) (UniProt P04839). The assay is described as follows: compounds shifting NOX2 Amplex Red fluorescence – cell-based, HEK293-NOX2, PMA-stimulated, NOX inhibitor project, primary screen (AID 1159). Also: test concentration not given here. As to conditions: 45 min, higher = more signal, called active from +8 up or from −8 down.
The target in assay [9] is NADPH oxidase 4 (Homo sapiens) (UniProt Q9NPH5). The assay is described as follows: compounds shifting NOX4 Amplex Red fluorescence – cell-based, HEK293-NOX4, tetracycline-induced, NOX inhibitor project, primary screen (AID 1160). As to conditions: HEK293-NOX4, Amplex Red H2O2 fluorescence, 45 min; higher = more signal, called active from +8 up or from −8 down.
Assay [10] concerns the target NADPH oxidase 5 (Homo sapiens) (UniProt Q96PH1). Description: compounds shifting NOX5 Amplex Red fluorescence – cell-based, HEK293-NOX5, NOX inhibitor project, primary screen (AID 1161). As to conditions: HEK293-NOX5, ionomycin, 45 min, higher = more signal.
Assay [11] can be described thus: compound effects on lung adenocarcinoma cell viability – A549, calcein-AM fluorescence, 48 h, basal, profiling panel (AID 1162). Also: test concentration not given here. As to conditions: higher = more signal.
Assay [12] is described as follows: compound effects on differentiated 3T3-L1 adipocyte viability – cell-based, 3T3-L1 adipocytes, calcein-AM fluorescence, 48 h, basal, profiling panel (AID 1163). Also: test concentration not given here. As to conditions: 3T3-L1 adipocytes viability, higher = more signal.
Assay [13] can be described thus: compound effects on hepatocellular carcinoma cell viability – HepG2, calcein-AM fluorescence, 48 h, basal, profiling panel (AID 1164). Also: test concentration not given here. As to conditions: higher = more signal.
Assay [14] can be described thus: compound effects on multiple myeloma cell viability – MM1S, calcein-AM fluorescence, 48 h, basal, profiling panel (AID 1165). Also: test concentration not given here. As to conditions: higher = more signal.
A short description of assay [15]: calcein-AM signal in unstimulated myeloma cells – cell-based, calcein-AM fluorescence, 48 h, PK04 Diversity Set, profiling panel (AID 1166).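 Also: cells grown under basal conditions without added stimulus; test concentration not given here.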 As to conditions: RPMI8226 myeloma viability, higher = more signal.
Assay [16] can be described thus: JC-1 mitochondrial signal, unstimulated HepG2 cells – cell-based, JC-1 fluorescence, 24 h, 100 nL compound, profiling panel (AID 1167). Also: test concentration not given here. As to conditions: HepG2 mitochondrial potential, higher = more signal.
The nature of assay [17]: JC-1 mitochondrial signal, unstimulated adipocytes – cell-based, JC-1 fluorescence, 3T3-L1 adipocytes, 24 h, 100 nL compound, profiling panel (AID 1168). Also: test concentration not given here. As to conditions: JC-1 mitochondrial fluorescence, higher = more signal, called active from +8 up or from −8 down.
Assay [18] can be described thus: JC-1 mitochondrial signal, unstimulated myeloma cells – cell-based, JC-1 fluorescence, RPMI8226, 24 h, 100 nL compound, profiling panel (AID 1169). Also: test concentration not given here. As to conditions: JC-1 mitochondrial potential fluorescence, higher = more signal.
Assay [19] is described as follows: JC-1 mitochondrial signal, unstimulated MM1S myeloma – cell-based, JC-1 fluorescence, 24 h, 100 nL compound, profiling panel (AID 1170). Also: test concentration not given here. As to conditions: MM1S mitochondrial potential, higher = more signal.
Assay [20] in a line: resazurin metabolic signal in A549 cells – cell-based, resazurin fluorescence, 24 h, PK04 Diversity Set, profiling panel (AID 1171). Also: test concentration not given here. As to conditions: A549 viability, higher = more signal, called active from +8 up or from −8 down. (In general: Alamar Blue is a resazurin reagent that responds to reducing activity.)

Calls of active or inactive are those of the source.

Chain of NADPH oxidase 2 (Homo sapiens) (P04839 whole entry, looked up): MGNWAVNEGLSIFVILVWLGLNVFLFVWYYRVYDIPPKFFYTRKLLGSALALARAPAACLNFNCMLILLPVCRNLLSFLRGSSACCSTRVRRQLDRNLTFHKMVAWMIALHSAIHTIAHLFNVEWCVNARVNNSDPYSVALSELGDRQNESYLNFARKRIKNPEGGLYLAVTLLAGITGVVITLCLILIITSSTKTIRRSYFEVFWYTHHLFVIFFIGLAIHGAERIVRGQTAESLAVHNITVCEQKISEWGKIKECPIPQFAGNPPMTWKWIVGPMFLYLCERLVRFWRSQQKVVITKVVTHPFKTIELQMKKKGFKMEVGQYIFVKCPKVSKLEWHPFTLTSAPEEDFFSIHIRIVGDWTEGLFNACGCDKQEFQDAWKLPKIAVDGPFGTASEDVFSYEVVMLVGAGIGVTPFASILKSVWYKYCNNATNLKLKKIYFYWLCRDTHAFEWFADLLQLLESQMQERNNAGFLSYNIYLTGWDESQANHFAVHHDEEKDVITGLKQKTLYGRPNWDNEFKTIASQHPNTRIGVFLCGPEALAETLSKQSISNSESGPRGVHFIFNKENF
Chain of NADPH oxidase 4 (Homo sapiens) (Q9NPH5 whole entry, looked up): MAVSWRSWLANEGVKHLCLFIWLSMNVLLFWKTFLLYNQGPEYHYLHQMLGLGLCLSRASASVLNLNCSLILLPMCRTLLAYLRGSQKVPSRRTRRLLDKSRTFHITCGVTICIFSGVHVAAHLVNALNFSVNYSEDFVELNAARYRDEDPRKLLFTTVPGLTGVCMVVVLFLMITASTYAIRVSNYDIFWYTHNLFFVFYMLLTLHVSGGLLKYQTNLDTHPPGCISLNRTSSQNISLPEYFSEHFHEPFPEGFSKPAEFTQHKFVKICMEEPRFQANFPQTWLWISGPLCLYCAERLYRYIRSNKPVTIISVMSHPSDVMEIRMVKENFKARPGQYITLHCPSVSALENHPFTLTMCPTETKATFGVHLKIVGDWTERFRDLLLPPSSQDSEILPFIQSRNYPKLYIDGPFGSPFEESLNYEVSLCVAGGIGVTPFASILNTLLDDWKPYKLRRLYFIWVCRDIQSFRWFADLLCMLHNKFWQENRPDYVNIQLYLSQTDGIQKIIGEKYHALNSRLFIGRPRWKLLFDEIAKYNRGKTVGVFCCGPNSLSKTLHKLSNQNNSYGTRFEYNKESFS
Chain of NADPH oxidase 5 (Homo sapiens) (Q96PH1 whole entry, looked up): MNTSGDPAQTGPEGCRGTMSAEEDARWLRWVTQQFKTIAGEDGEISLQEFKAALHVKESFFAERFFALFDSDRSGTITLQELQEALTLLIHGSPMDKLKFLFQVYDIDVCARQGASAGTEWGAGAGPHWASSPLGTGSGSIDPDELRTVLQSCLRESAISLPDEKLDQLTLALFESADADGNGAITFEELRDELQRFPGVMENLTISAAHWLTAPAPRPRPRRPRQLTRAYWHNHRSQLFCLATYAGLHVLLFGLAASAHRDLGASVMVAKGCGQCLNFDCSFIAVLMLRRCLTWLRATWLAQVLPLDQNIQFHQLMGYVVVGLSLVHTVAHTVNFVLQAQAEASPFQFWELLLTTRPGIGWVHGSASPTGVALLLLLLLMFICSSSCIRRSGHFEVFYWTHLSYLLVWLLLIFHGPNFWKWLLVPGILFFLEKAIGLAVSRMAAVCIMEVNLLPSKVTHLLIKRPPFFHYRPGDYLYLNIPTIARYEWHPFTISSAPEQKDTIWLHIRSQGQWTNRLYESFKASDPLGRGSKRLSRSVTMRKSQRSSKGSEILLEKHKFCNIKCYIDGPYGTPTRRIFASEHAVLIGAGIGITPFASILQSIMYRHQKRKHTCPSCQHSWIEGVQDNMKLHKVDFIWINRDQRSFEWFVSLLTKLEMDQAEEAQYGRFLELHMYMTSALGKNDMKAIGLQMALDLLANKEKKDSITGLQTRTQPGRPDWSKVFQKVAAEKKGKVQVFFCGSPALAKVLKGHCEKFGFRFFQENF

In the case of `CCC1=NOC(CCC2CC(OC(=O)NCc3cccc4c3OCO4)CC3(CCCC(COC(=O)NCCc4ccccc4OC)O3)O2)C1` (stereo not given), the z-score in [1] was 0.572 (inactive); in assay [3], 15.9 (active); in assay [4], 2.99 (inactive); in assay [5], -0.501 (inactive); in [6], 0.568 (inactive); in [7], 0.0314. Further, the z-score in assay [8] is 0.642 (inactive); in assay [9], -0.115 (inactive); in [10] it was 0.0819; in assay [11] it was -1.02; in assay [12], 0.405; in assay [13], -2.26. In addition, the z-score in assay [14] was -3.6; in [15], -3.84; in assay [16], 0.559; in [17], -0.197 (inactive); in assay [18] it was -0.77; in assay [19], -2.17. For the same compound, in assay [20], the z-score was 0.492 (inactive). The compound further returned a composite z-score in assay [2] of -0.0573.
As to `CCOC(=O)[C@H](Cc1ccccc1)NC(=O)CCC1CC(OC(=O)NCc2cccc3ccccc23)CC2(CCCC(COC(=O)NCCC(C)C)O2)O1` (stereo not given in full), the z-score in assay [1] was 0.165 (inactive); in assay [3], 15.9 (active); in assay [4], 1.95 (inactive); in assay [5], -2.04 (inactive); in [6], -0.492 (inactive); in [7], 0.255. Also, the z-score was 1.59 (inactive) in assay [8]; 1.24 (inactive) in assay [9]; 0.101 in assay [10]; 0.509 in [11]; -0.0617 in [12]; -0.166 in [13]. In addition, the z-score in assay [14] was 0.389; in assay [15], 0.302; in [16], -0.433; in [17], -0.133 (inactive); in assay [18], -0.758; in [19] it was -0.121. Further, in assay [20], the z-score was 1.32 (inactive). In [2], this compound had a composite z-score of -0.0733.
As to `CCOC(=O)[C@H](Cc1ccccc1)NC(=O)CCC1CC(OC(=O)NCCc2ccc(F)cc2)CC2(CCCC(COC(=O)NCCc3ccc(Cl)cc3)O2)O1` (stereo not given in full), the z-score is 0.0991 (inactive) in assay [1]; 1.13 (inactive) in assay [3]; -0.525 (inactive) in assay [4]; 0.056 (inactive) in [5]; 0.126 (inactive) in assay [6]; 0.406 in [7]. The z-score is 0.526 (inactive) in assay [8]; 0.311 (inactive) in assay [9]; 1.13 in assay [10]; -0.648 in [11]; -0.224 in assay [12]; -0.44 in [13]. In addition, the z-score was -1.91 in assay [14]; -1.94 in assay [15]; -0.0496 in [16]; -0.305 (inactive) in assay [17]; 0.158 in assay [18]; -0.56 in assay [19]. For the same compound, the z-score in assay [20] is 0.0031 (inactive). The compound further displayed a composite z-score in [2] of -0.0244.
`O=C1CCCC(C2=CCCCC2=O)C1` (stereo not given): the z-score in [1] was -0.316 (inactive); in assay [3], 0.599 (inactive); in assay [4] it was -0.349 (inactive); in assay [5] it was 0.231 (inactive); in assay [6] it was -0.168 (inactive); in [7] it was 0.142. The z-score in assay [8] was -0.7 (inactive); in [9], -0.427 (inactive); in [10], -0.253; in assay [11], -0.965; in assay [12] it was -0.824; in assay [13] it was -0.114. In addition, the z-score in assay [14] is 0.322; in assay [15], 0.652; in assay [16], 0.512; in [17], -0.845 (inactive); in assay [18], 0.987; in assay [19], -0.857. In assay [20], the z-score is -0.684 (inactive). This compound registered a composite z-score in assay [2] of -0.0224.

Source of the values: PubChem BioAssay.
